Data: PubChem BioAssay (Tox21)
Values joined by “and” are separate entries in the source; they are usually repeats but may differ in a detail not shown here. Identical values can stand only once. A number with no mark means an inactive call. Inconclusive results are not listed. A call without a number means that no potency is given here. Active and inactive are the calls of the source. Unless noted, calls come from the whole dose curve; as a rule, active = well fitted curve in the direction sought with a large enough effect in the repeat runs; inconclusive = weak or mixed curves; inactive = no such curve, though single readings can be large; an effect the other way counts as inactive or inconclusive.

Legend:
[1] = molecular target: Thyrotropin receptor (Homo sapiens) (UniProt P16473); test: qHTS assay to identify small molecule agonists of the thyroid stimulating hormone receptor (TSHR) signaling pathway (AID 1224843; calls by dose curve; note: nearly all actives have a fitted effect of over 45% in size; note: potency is the fitted concentration of half-maximal effect)
In short: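 Agonist-mode screen: TSHR HEK293 cells received test chemicals for half an hour at room temperature, then HTRF cAMP detection reagents for one hour prior to fluorescence measurement. Each chemical ran as a 15-concentration series, triplicated.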

[2] = qHTS assay to identify small molecule agonists of the hypoxia (HIF-1) signaling pathway - cell viability counter screen (AID 1224844; calls by dose curve; note: nearly all actives have a fitted effect of over 50% in size)
In short: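 In this counter screen, HRE-bla ME-180 cell viability after 17 hrs of compound exposure at 37C was read by CellTiter-Glo luminescence, multiplexed with the beta-lactamase reporter measurement.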

[3] = qHTS assay to identify small molecule agonists of H2AX - cell viability counter screen (AID 1224847; calls by dose curve; note: nearly all actives have a fitted effect of over 30% in size; note: potency is the fitted concentration of half-maximal effect)
In short: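 Quantitative HTS viability measurement: CHO-K1 wild-type cells in serum (10% FBS) medium, short 3 hr drug exposure at 37C with 0.76% DMSO, CellTiter-Glo luminescent detection.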

[4] = qHTS assay to identify small molecule antagonists of the estrogen related receptor (ERR) signaling pathway from Tox21 library (AID 1224848); note: nearly all actives have a fitted effect of over 50% in size
In short: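 Quantitative high-throughput format: ERR reporter cells (2,000/well) pre-incubated 6 h, treated 18 h at 37 C with compounds in DMSO alongside positive and negative controls, then read by ONE-Glo luminescence.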

[5] = qHTS assay to identify small molecule agonists of the estrogen related receptor (ERR) signaling pathway from Tox21 library (AID 1224849; calls by dose curve; note: nearly all actives have a fitted effect of over 15% in size); settings: ERR reporter cell line, ONE-Glo luciferase, 18 h; at 92.4 µM (top of the series)
In short: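 Luciferase activity in ERR pathway reporter cells served as the agonist readout; exposure lasted 18 h at 37 C, with ONE-Glo detection after 30 min at room temperature.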

[6] = qHTS RealTime-Glo MT Cell Viability Assay in HepG2 cells - 24 hour (AID 1224867); note: nearly all actives have a fitted effect of over 50% in size; note: potency is the fitted concentration of half-maximal effect
In short: (§1)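 Tox21 10K library screened in qHTS format on HepG2 cells carrying RealTime-Glo reagents. Compounds were added after a 5 h preincubation, and the luminescent signal from continuous culture was measured repeatedly during 40 h treatment.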

[7] = qHTS RealTime-Glo MT Cell Viability Assay in HEK293 cells - 32 hour (AID 1224868); note: nearly all actives have a fitted effect of over 50% in size; note: potency is the fitted concentration of half-maximal effect
In short: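 Luminescence generated by NanoLuc from substrate produced by living HEK293 cells served as the viability signal. Each value reflects the reading at its stated time point during continuous 40 h compound exposure at 37 C.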

[8] = A CellTox Green Cytotoxicity Assay to monitor cytotoxicity in HEK293 cells - 0 hour (AID 1224869); note: nearly all actives have a fitted effect of over 50% in size
In short: (§2)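 Real-time, in one plate: 600 HEK293 cells/well with dead-cell DNA dye, pinned compound after 5 h, 37 C incubation over 40 h; viable cells give no appreciable fluorescence.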

[9] = qHTS RealTime-Glo MT Cell Viability Assay in HepG2 cells - 40 hour (AID 1224870); note: nearly all actives have a fitted effect of over 50% in size; note: potency is the fitted concentration of half-maximal effect
In short: (§3)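 HepG2 cells (600/well) mixed with RealTime-Glo MT reagent, settled 5 h at 37 C/5% CO2 before compound addition. Nonlytic NanoLuc luminescence from viable-cell prosubstrate reduction read repeatedly during 40 h treatment at 37 C.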

[10] = A CellTox Green Cytotoxicity Assay to monitor cytotoxicity in HEK293 cells - 40 hour (AID 1224871); note: nearly all actives have a fitted effect of over 45% in size; note: potency is the fitted concentration of half-maximal effect
In short: as §2

[11] = qHTS RealTime-Glo MT Cell Viability Assay in HepG2 cells - 8 hour (AID 1224873); note: nearly all actives have a fitted effect of over 55% in size
In short: as §3

[12] = A CellTox Green Cytotoxicity Assay to monitor cytotoxicity in HEK293 cells - 24 hour (AID 1224875); note: nearly all actives have a fitted effect of over 45% in size; note: potency is the fitted concentration of half-maximal effect
In short: as §2

[13] = A CellTox Green Cytotoxicity Assay to monitor cytotoxicity in HepG2 cells - 16 hour (AID 1224876); note: nearly all actives have a fitted effect of over 45% in size; note: potency is the fitted concentration of half-maximal effect
In short: (§4)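 Cytotoxicity was tracked as dead-cell DNA fluorescence in HepG2 cells treated with test compounds at 37 C; each time-point value comes from one kinetic series spanning 0, 8, 16, 24, 32 and 40 h.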

[14] = qHTS RealTime-Glo MT Cell Viability Assay in HepG2 cells - 32 hour (AID 1224877); note: nearly all actives have a fitted effect of over 55% in size; note: potency is the fitted concentration of half-maximal effect
In short: as §1

[15] = A CellTox Green Cytotoxicity Assay to monitor cytotoxicity in HepG2 cells - 24 hour (AID 1224878); note: nearly all actives have a fitted effect of over 45% in size; note: potency is the fitted concentration of half-maximal effect
In short: as §4

[16] = A CellTox Green Cytotoxicity Assay to monitor cytotoxicity in HepG2 cells - 40 hour (AID 1224879); note: nearly all actives have a fitted effect of over 40% in size; note: potency is the fitted concentration of half-maximal effect
In short: as §4

[17] = qHTS assay to identify small molecule agonists of H2AX (AID 1224845; active = well fitted activation curve with a large enough effect in the signal ratio in the repeat runs, not every such curve was filed as active; the % refers to the signal ratio)
In short: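 Wild-type CHO-K1 cells, plated overnight, exposed 3hr at 37C to 15 concentrations (0.76% DMSO final). Lysed, then HTRF anti-pH2AX (S139) cryptate and anti-H2AX-d2 antibodies, 24 hr room temperature; 665/620 nm emission read.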

[18] = qHTS assay to identify small molecule agonists of the hypoxia (HIF-1) signaling pathway (AID 1224846; active = well fitted activation curve with a large enough effect in the signal ratio in the repeat runs, not every such curve was filed as active; the % refers to the signal ratio)
In short: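 ME-180 HRE-bla reporter cells; compounds in DMSO, 17 h at 37C; read-out beta-lactamase via CCF4-AM FRET.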

[19] = qHTS RealTime-Glo MT Cell Viability Assay in HEK293 cells - 40 hour (AID 1224874); settings: RealTime-Glo luminescence; max response: stronger effect = lower value; note: nearly all actives have a fitted effect of over 50% in size
In short: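 Kinetic, non-lysing viability readout. Seed HEK293 (600/well) with reagent, incubate 5 h at 37 C/5% CO2, pin 23 nL compound in DMSO, incubate at 37 C, read luminescence at 0, 8, 16, 24, 32, 40 h.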

Chain of Thyrotropin receptor (Homo sapiens) (P16473 whole entry, looked up): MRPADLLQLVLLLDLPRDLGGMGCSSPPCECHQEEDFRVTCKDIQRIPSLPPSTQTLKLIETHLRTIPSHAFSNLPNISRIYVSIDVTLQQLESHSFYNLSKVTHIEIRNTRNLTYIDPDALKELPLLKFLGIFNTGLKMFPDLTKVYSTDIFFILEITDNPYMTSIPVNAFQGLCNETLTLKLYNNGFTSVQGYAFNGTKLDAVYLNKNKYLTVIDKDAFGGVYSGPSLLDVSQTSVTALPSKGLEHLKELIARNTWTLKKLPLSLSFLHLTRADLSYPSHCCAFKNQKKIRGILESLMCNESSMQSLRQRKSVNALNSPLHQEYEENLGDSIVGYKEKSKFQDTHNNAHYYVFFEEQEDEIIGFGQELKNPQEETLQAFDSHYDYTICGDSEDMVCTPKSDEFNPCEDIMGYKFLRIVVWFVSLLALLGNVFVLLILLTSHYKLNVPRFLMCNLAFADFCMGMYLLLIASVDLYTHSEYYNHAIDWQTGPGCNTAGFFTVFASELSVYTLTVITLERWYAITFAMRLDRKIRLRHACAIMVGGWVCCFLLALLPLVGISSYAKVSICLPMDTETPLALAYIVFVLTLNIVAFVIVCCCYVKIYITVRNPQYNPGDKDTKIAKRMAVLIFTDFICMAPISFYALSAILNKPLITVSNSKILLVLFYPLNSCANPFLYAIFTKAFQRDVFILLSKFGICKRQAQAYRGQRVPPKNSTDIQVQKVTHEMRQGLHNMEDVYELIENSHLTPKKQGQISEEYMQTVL

Row | SMILES | Potency [1] | Potency [2] | Potency [3] | Potency [4] | activity change, positive = activation [5] | Potency [6] | Potency [7] | Potency [8] | Potency [9] | Potency [10] | Potency [11] | Potency [12] | Potency [13] | Potency [14] | Potency [15] | Potency [16] | outcome [17] | Potency [18] | max response [19]
1 | O=C(/C=C/C=C/c1ccc2c(c1)OCO2)N1CCCCC1 | inactive | inactive | inactive | inactive | 24.4% (active) and 12.9% (active) | inactive | 55.1 µM (active) | inactive | inactive | inactive | inactive | inactive | inactive | inactive | inactive | – | – | – | –
2 | CNCCCC12CCC(c3ccccc31)c1ccccc12 | 4.33 µM (active) and 26.6 µM (active) | inactive | 113 µM (active) | – | – | 49 µM (active) and 23.9 µM (active) | 49 µM (active) and 23.9 µM (active) | inactive | 38.9 µM (active) and 26.8 µM (active) | 49 µM (active) | inactive | 54.9 µM (active) | 54.9 µM (active) and 26.8 µM (active) | 43.6 µM (active) and 23.9 µM (active) | 43.6 µM (active) and 23.9 µM (active) | 34.7 µM (active) and 23.9 µM (active) | – | – | –
3 | Cc1cccc([N+](=O)[O-])c1C | – | inactive | inactive | – | – | inactive | inactive | inactive | inactive | inactive | inactive | inactive | inactive | inactive | inactive | inactive | inactive | inactive | 2.52% and -15.5%
4 | O=C(O)c1ccccc1Nc1cccc(C(F)(F)F)c1 | inactive | inactive | inactive | – | – | inactive | inactive | inactive | inactive | inactive | inactive | inactive | inactive | – | inactive | inactive | – | – | –
